Records with an inconclusive call do not appear. Entries that show only a call come without a potency. Values without a mark were called inactive. Calls of active or inactive are those of the source. The call rests on the fitted dose curve; in most records, active means well fitted inhibition curve with a large enough effect; inconclusive means small, poorly fitted or top-dose-only effect; inactive means flat fitted curve, though single readings scatter.
Assays:
[1] = test system: P94_40; test: qHTS profiling for inhibitors of Plasmodium falciparum proliferation (AID 504749); settings: P. falciparum in erythrocytes, SYBR Green DNA, 72 h; series mostly up to 28.7 µM
Method in brief: (§1)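 Each compound contacts P. falciparum-infected red blood cells for 72 h at 37 C; lysis buffer (Tris, EDTA, saponin, Triton X, SYBR Green I) is added and fluorescence measured next morning; values normalized to controls.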

[2] = test system: PAD; test: as above; settings: P. falciparum in erythrocytes, SYBR Green DNA, 72 h; series mostly up to 28.7 µM
Method in brief: as §1

[3] = test system: PC15; test: as above; settings: P. falciparum in erythrocytes, SYBR Green DNA, 72 h; series mostly up to 28.7 µM
Method in brief: as §1

[4] = test system: PC26; test: as above; settings: P. falciparum in erythrocytes, SYBR Green DNA, 72 h; series mostly up to 28.7 µM
Method in brief: as §1

[5] = test system: PC49; test: as above; settings: P. falciparum in erythrocytes, SYBR Green DNA, 72 h; series mostly up to 28.7 µM
Method in brief: as §1

[6] = test system: SC27B; test: as above; settings: P. falciparum in erythrocytes, SYBR Green DNA, 72 h; series mostly up to 28.7 µM
Method in brief: as §1

[7] = test system: TAB109; test: as above; settings: P. falciparum in erythrocytes, SYBR Green DNA, 72 h; series mostly up to 28.7 µM
Method in brief: as §1

[8] = test system: TAB113; test: as above; settings: P. falciparum in erythrocytes, SYBR Green DNA, 72 h; series mostly up to 28.7 µM
Method in brief: as §1

[9] = test system: TAB165; test: as above; settings: P. falciparum in erythrocytes, SYBR Green DNA, 72 h; series mostly up to 28.7 µM
Method in brief: as §1

[10] = test system: W2; test: as above; settings: P. falciparum in erythrocytes, SYBR Green DNA, 72 h; series mostly up to 28.7 µM
Method in brief: as §1

[11] = test system: CRL-7250; test: Cytotoxic Profiling of Annotated Libraries Using Quantitative High-Throughput Screening (AID 1296008); settings: Five cell lines viability, CellTiter-Glo ATP luminescence, 48-72 h; max response: hits give low values
Method in brief: (§2)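 Cells exposed to compounds for 48 or 72 hr at 37 degrees Celsius. Viability read as ATP-coupled luminescence with CellTiter-Glo after 10 min at room temperature.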

[12] = test system: HEK293; test: as above; settings: Five cell lines viability, CellTiter-Glo ATP luminescence, 48-72 h; max response: hits give low values
Method in brief: as §2

[13] = test system: HaCat; test: as above; settings: Five cell lines viability, CellTiter-Glo ATP luminescence, 48-72 h; max response: hits give low values
Method in brief: as §2

[14] = test system: KB-3-1; test: as above; settings: Five cell lines viability, CellTiter-Glo ATP luminescence, 48-72 h; max response: hits give low values
Method in brief: as §2

[15] = test system: NIH3T3; test: as above; settings: Five cell lines viability, CellTiter-Glo ATP luminescence, 48-72 h; max response: hits give low values
Method in brief: as §2

[16] = test system: MCC-13; test: qHTS assay to identify novel small-molecules to repurpose for Merkel cell carcinoma treatment (AID 1296009); settings: MCC and control cell lines, CellTiter-Glo viability, 72 h; series mostly up to 46 µM
Method in brief: (§3)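 Dose-response viability screen; 72 hr exposure at 37 degree celsius; CellTiter-Glo added, 10 min room temperature, luminescence read; RLUs scaled between no-cell and DMSO wells.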

[17] = test system: MCC-26; test: as above; settings: MCC and control cell lines, CellTiter-Glo viability, 72 h; series mostly up to 46 µM
Method in brief: as §3

[18] = test system: MKL-1; test: as above; settings: MCC and control cell lines, CellTiter-Glo viability, 72 h; series mostly up to 46 µM
Method in brief: as §3

[19] = test system: HACAT; test: as above; settings: MCC and control cell lines, CellTiter-Glo viability, 72 h; at 44.8 µM (top of the series) unless noted
Method in brief: as §3

[20] = test system: HEK293T; test: as above; settings: MCC and control cell lines, CellTiter-Glo viability, 72 h; at 44.8 µM (top of the series) unless noted
Method in brief: as §3
Further: nearly all actives have a fitted effect of over 60% in size.
Potency means the concentration at half of the fitted maximal effect.

## C[C@H](CS)C(=O)N1CCC[C@H]1C(=O)O
[1]
  Potency: inactive
[2]
  Potency: inactive
[3]
  Potency: inactive
[4]
  Potency: inactive
[5]
  Potency: inactive
[6]
  Potency: inactive
[7]
  Potency: inactive
[8]
  Potency: inactive
[9]
  Potency: inactive
[10]
  Potency: inactive
[11]
  max response: 1.04%
[12]
  max response: -1.78%
[13]
  max response: 2.06%
[14]
  max response: 0.626%
[15]
  max response: -6.68%
[16]
  Potency: inactive
[17]
  Potency: inactive
[18]
  Potency: inactive

## Cc1ccc(=O)n(-c2ccccc2)c1
[1]
  Potency: inactive
[3]
  Potency: inactive
[4]
  Potency: inactive
[5]
  Potency: inactive
[6]
  Potency: inactive
[7]
  Potency: inactive
[8]
  Potency: inactive
[9]
  Potency: inactive
[10]
  Potency: inactive
[11]
  max response: -4.72%
[12]
  max response: 4.05%
[13]
  max response: 3.39%
[14]
  max response: 4.11%
[15]
  max response: -3.29%
[16]
  Potency: inactive
[17]
  Potency: inactive
[18]
  Potency: inactive

## CN1C[C@H](C(=O)N[C@]2(C)O[C@@]3(O)[C@@H]4CCCN4C(=O)[C@H](Cc4ccccc4)N3C2=O)C[C@@H]2c3cccc4[nH]cc(c34)C[C@H]21
[4]
  Potency: 1.2 µM (active)
[10]
  Potency: 1.51 µM (active)
[11]
  outcome: inactive
[12]
  Potency: 10.6 µM (active)
[13]
  max response: -5.88%
[14]
  max response: 0.239%
[16]
  Potency: inactive
[17]
  Potency: inactive
[18]
  Potency: inactive

## C[n+]1cc2c3c(ccc2c2ccc4cc5c(cc4c21)OCO5)OCO3
[1]
  Potency: inactive
[2]
  Potency: inactive
[3]
  Potency: inactive
[5]
  Potency: inactive
[6]
  Potency: inactive
[7]
  Potency: inactive
[9]
  Potency: inactive
[11]
  Potency: 1.84 µM (active)
[12]
  Potency: 1.16 µM (active)
[13]
  Potency: 2.59 µM (active)
[14]
  max response: -95.7%
[15]
  Potency: 4.61 µM (active)
[17]
  Potency: 3.66 µM (active)
[18]
  Potency: 1.46 µM (active)

## CO[C@@]1(NC(=O)CSCC#N)C(=O)N2C(C(=O)O)=C(CSc3nnnn3C)CS[C@@H]21
[11]
  max response: 2.03%
[12]
  max response: -2.42%
[13]
  outcome: inactive
[15]
  max response: -0.696%
[19]
  outcome: inactive
[16]
  Potency: inactive
[17]
  Potency: inactive
[18]
  Potency: inactive

## C[C@]12C=CC(=O)C=C1CC[C@H]1[C@@H]3C[C@@H](O)[C@](O)(C(=O)CO)[C@@]3(C)C[C@H](O)[C@@]12F
[11]
  max response: 3.67%
[12]
  outcome: inactive
[13]
  max response: -5.14%
[15]
  outcome: inactive
[20]
  outcome: inactive
[16]
  Potency: inactive
[17]
  Potency: inactive
[18]
  Potency: inactive

## NC(=O)N1c2ccccc2C=Cc2ccccc21
[2]
  Potency: inactive
[3]
  Potency: inactive
[4]
  Potency: inactive
[5]
  Potency: inactive
[6]
  Potency: inactive
[7]
  Potency: inactive
[8]
  Potency: inactive
[9]
  Potency: inactive
[10]
  Potency: inactive
[11]
  outcome: inactive
[12]
  max response: 2.7%
[13]
  max response: -8.83%
[15]
  max response: 2.27%
[16]
  Potency: inactive
[17]
  Potency: inactive
[18]
  Potency: inactive

## CN(C)C(=O)Oc1cccc([N+](C)(C)C)c1
[1]
  Potency: inactive
[2]
  Potency: inactive
[3]
  Potency: inactive
[4]
  Potency: inactive
[5]
  Potency: inactive
[6]
  Potency: inactive
[7]
  Potency: inactive
[8]
  Potency: inactive
[9]
  Potency: inactive
[10]
  Potency: inactive
[11]
  outcome: inactive
[12]
  outcome: inactive
[13]
  outcome: inactive
[15]
  max response: 1.77%
[19]
  outcome: inactive
[20]
  outcome: inactive
[16]
  Potency: inactive
[17]
  Potency: inactive
[18]
  Potency: inactive

## O=C(O)CP(=O)(O)O
[1]
  Potency: inactive
[2]
  Potency: inactive
[3]
  Potency: inactive
[4]
  Potency: inactive
[5]
  Potency: inactive
[6]
  Potency: inactive
[7]
  Potency: inactive
[8]
  Potency: inactive
[9]
  Potency: inactive
[11]
  max response: -7.2%
[12]
  outcome: inactive
[14]
  max response: 0.355%
[15]
  outcome: inactive
[20]
  outcome: inactive
[16]
  Potency: inactive
[17]
  Potency: inactive
[18]
  Potency: inactive

## CC(C)(C)NCC(O)c1cc(O)cc(O)c1 (stereo unspecified)
[11]
  max response: -15.1%
[12]
  max response: -2.84%
[13]
  max response: 4.23%
[15]
  max response: 3.49%
[16]
  Potency: inactive
[17]
  Potency: inactive
[18]
  Potency: inactive

## NC(N)=NC(=O)Cc1c(Cl)cccc1Cl
[4]
  Potency: 7.57 µM (active)
[8]
  Potency: inactive
[10]
  Potency: 6.75 µM (active)
[11]
  max response: -2.41%
[12]
  Potency: 8.41 µM (active)
[13]
  max response: -14.8%
[14]
  max response: 6.63%
[15]
  max response: 3.43%
[16]
  Potency: inactive
[17]
  Potency: inactive
[18]
  Potency: inactive

## CCOC(=O)c1cnc2c(cnn2CC)c1NN=C(C)C
[2]
  Potency: inactive
[3]
  Potency: inactive
[4]
  Potency: inactive
[5]
  Potency: inactive
[6]
  Potency: inactive
[7]
  Potency: inactive
[8]
  Potency: inactive
[9]
  Potency: inactive
[11]
  max response: 1.67%
[12]
  max response: 2.79%
[13]
  max response: -11.8%
[14]
  max response: 7.56%
[15]
  max response: -3.28%
[16]
  Potency: inactive
[17]
  Potency: inactive
[18]
  Potency: inactive

## CN1C(=O)CC[C@H]1c1cccnc1
[11]
  max response: -11.6%
[12]
  max response: -8.79%
[13]
  outcome: inactive
[15]
  max response: -5.17%
[19]
  outcome: inactive
[16]
  Potency: inactive
[17]
  Potency: inactive
[18]
  Potency: inactive

## C[C@@H](O)[C@H]1C(=O)N2C(C(=O)O)=C(SCCN=CN)C[C@H]12
[11]
  max response: -15.5%
[12]
  max response: -4.83%
[14]
  max response: -8.98%
[15]
  max response: -19.7%
[16]
  Potency: inactive
[17]
  Potency: inactive
[18]
  Potency: inactive

## c1ccc2c(c1)CCCC2C1=NCCN1 (stereo unspecified)
[11]
  max response: 0.704%
[12]
  max response: 3.92%
[13]
  outcome: inactive
[15]
  outcome: inactive
[19]
  outcome: inactive
[16]
  Potency: inactive
[17]
  Potency: inactive
[18]
  Potency: inactive

## CC(=O)Oc1cc(C(C)C)c(OCCN(C)C)cc1C
[1]
  Potency: inactive
[2]
  Potency: inactive
[3]
  Potency: inactive
[4]
  Potency: inactive
[5]
  Potency: inactive
[6]
  Potency: inactive
[7]
  Potency: inactive
[8]
  Potency: inactive
[9]
  Potency: inactive
[10]
  Potency: inactive
[11]
  max response: -7.06%
[12]
  outcome: inactive
[13]
  max response: 3.27%
[15]
  outcome: inactive
[20]
  outcome: inactive
[16]
  Potency: inactive
[17]
  Potency: inactive
[18]
  Potency: inactive

— PubChem BioAssay (NCATS)
